In PubChem BioAssay AID1159580 (chemical genetic matrix, 2015):
“And” between values parts separate entries of the source, which are not always exact repeats. Equal values may be shown once. The campaign covered roughly 5,500 compounds. About 2,000 (36%) were called active. Inconclusive results (about 18%) are left out. Cut-off read from the data, not from the text of the source: active = normalized growth mostly below about 0.91 (no sharp cut-off); inconclusive = no clear call, values can overlap the other calls; inactive = mostly above about 0.92. Some of the results follow.

Assay: chemical genetic growth profiling, strain panel (AID 1159580);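 note: tested at 20 µM; growth read once vehicle control cultures reached saturation at 30 °C; 1 = growth at the plate median or of vehicle wells; lower values mean less growth of the strain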
Settings: S. cerevisiae deletion strains, growth OD

Measured: normalized growth

COc1ccc(-c2coc3c(OC)c(OC)cc(O)c3c2=O)cc1
active: locus YBR021W, strain FUR4, stronger effect = lower value 0.838 | locus YGR252W, strain gcn5, stronger effect = lower value 0.74 | locus YKR001C, strain vps1, stronger effect = lower value 0.871 | locus YNL307C, strain MCK1, stronger effect = lower value 0.903 | locus YPR163C, strain tif3, stronger effect = lower value 0.866
inactive: locus YAL021C, strain ccr4, stronger effect = lower value 1.03 | locus YAL026C, strain drs2, stronger effect = lower value 1 | locus YAL030W, strain snc1, stronger effect = lower value 0.997 | locus YBL061C, strain skt5, stronger effect = lower value 0.999 | locus YBR009C, strain hhf1, stronger effect = lower value 1.01 | locus YBR023C, strain chs3, stronger effect = lower value 0.99 | locus YBR171W, strain sec66, stronger effect = lower value 1.03 | locus YBR229C, strain ROT2, stronger effect = lower value 0.988 | locus YBR231C, strain swc5, stronger effect = lower value 0.994 | locus YBR279W, strain paf1, stronger effect = lower value 0.995 | locus YCL011C, strain gbp2, stronger effect = lower value 0.998 | locus YCL016C, strain dcc1, stronger effect = lower value 1 | locus YCL029C, strain bik1, stronger effect = lower value 0.975 | locus YCL061C, strain MRC1, stronger effect = lower value 1.01 | locus YCL069W, strain vba3, stronger effect = lower value 0.999 | locus YCR088W, strain abp1, stronger effect = lower value 0.997 | locus YDL005C, strain med2, stronger effect = lower value 1 | locus YDL035C, strain GPR1, stronger effect = lower value 0.981 | locus YDL040C, strain nat1, stronger effect = lower value 1 | locus YDL074C, strain BRE1, stronger effect = lower value 0.924 | locus YDL101C, strain DUN1, stronger effect = lower value 0.988 | locus YDL185W, strain tfp1, stronger effect = lower value 1.01 | locus YDL192W, strain arf1, stronger effect = lower value 0.942 | locus YDR001C, strain nth1, stronger effect = lower value 0.997 | locus YDR069C, strain doa4, stronger effect = lower value 1 | locus YDR101C, strain arx1, stronger effect = lower value 0.947 | locus YDR137W, strain rgp1, stronger effect = lower value 0.951 | locus YDR159W, strain sac3, stronger effect = lower value 0.988 | locus YDR162C, strain NBP2, stronger effect = lower value 0.959 | locus YDR195W, strain ref2 1.05 | locus YDR297W, strain sur2, stronger effect = lower value 0.992 | locus YDR318W, strain mcm21, stronger effect = lower value 0.948 | locus YDR334W, strain swr1, stronger effect = lower value 1.01 | locus YDR335W, strain msn5, stronger effect = lower value 1 | locus YDR388W, stronger effect = lower value 0.974 | locus YDR392W, strain spt3, stronger effect = lower value 0.965 | locus YDR502C, strain sam2, stronger effect = lower value 0.95 | locus YEL003W, strain gim4, stronger effect = lower value 0.994 | locus YEL037C, strain rad23, stronger effect = lower value 1.01 | locus YEL061C, strain CIN8 (second series), stronger effect = lower value 1.01 | locus YER015W, strain faa2, stronger effect = lower value 1 | locus YER016W, strain bim1, stronger effect = lower value 1.01 | locus YER110C, stronger effect = lower value 0.959 | locus YER111C, strain swi4, stronger effect = lower value 1.03 | locus YER155C, strain BEM2 (second series), stronger effect = lower value 1.01 | locus YER155C, strain BEM2, stronger effect = lower value 0.996 | locus YER167W, strain BCK2, stronger effect = lower value 0.99 | locus YFR010W, strain ubp6, stronger effect = lower value 1.01 | locus YGL078C, strain dbp3, stronger effect = lower value 0.968 | locus YGL086W, strain mad1, stronger effect = lower value 0.954 | locus YGL167C, strain pmr1, stronger effect = lower value 1.01 | locus YGL173C, strain kem1, stronger effect = lower value 1 | locus YGL227W, strain vid30, stronger effect = lower value 1 | locus YGL240W, strain doc1, stronger effect = lower value 0.991 | locus YGL248W, strain PDE1, stronger effect = lower value 0.96 | locus YGL253W, strain hxk2, stronger effect = lower value 1.01 | locus YGR078C, strain PAC10, stronger effect = lower value 0.956 | locus YGR135W, strain pre9, stronger effect = lower value 0.928 | locus YGR229C, strain SMI1, stronger effect = lower value 0.896 | locus YHR013C, strain ard1, stronger effect = lower value 0.989 | locus YHR027C, strain rpn1, stronger effect = lower value 1.01 | locus YHR030C, strain SLT2, stronger effect = lower value 0.917 | locus YHR079C, strain IRE1 (second series), stronger effect = lower value 0.978 | locus YHR079C, strain IRE1, stronger effect = lower value 0.925 | locus YHR094C, strain hxt1, stronger effect = lower value 0.982 | locus YHR129C, strain ARP1, stronger effect = lower value 0.985 | locus YHR142W, strain chs7, stronger effect = lower value 0.976 | locus YHR200W, strain rpn10, stronger effect = lower value 0.941 | locus YIL066C, strain RNR3, stronger effect = lower value 0.986 | locus YIL073C, strain SPO22, stronger effect = lower value 0.9 | locus YIL125W, strain kgd1, stronger effect = lower value 0.983 | locus YIR030C, strain dcg1, stronger effect = lower value 0.961 | locus YJL092W, strain hpr5, stronger effect = lower value 1.01 | locus YJL095W, strain BCK1 (second series), stronger effect = lower value 0.995 | locus YJL095W, strain BCK1, stronger effect = lower value 0.871 and 0.958 | locus YJL115W, strain asf1, stronger effect = lower value 1.01 | locus YJL129C, strain trk1, stronger effect = lower value 0.999 | locus YJL134W, strain LCB3, stronger effect = lower value 1 | locus YJL154C, strain vps35, stronger effect = lower value 1.01 | locus YJL164C, strain tpk1, stronger effect = lower value 0.997 | locus YJL166W, strain qcr8, stronger effect = lower value 0.996 | locus YJL168C, strain set2, stronger effect = lower value 0.978 | locus YJL187C, strain SWE1 (second series), stronger effect = lower value 0.968 | locus YJL187C, strain SWE1, stronger effect = lower value 0.992 | locus YJR066W, strain TOR1, stronger effect = lower value 0.863 | locus YKL009W, strain mrt4, stronger effect = lower value 0.972 | locus YKL068W, stronger effect = lower value 0.993 | locus YKL085W, strain MDH1 (second series), stronger effect = lower value 0.979 | locus YKL085W, strain MDH1, stronger effect = lower value 0.979 | locus YKL160W, strain elf1, stronger effect = lower value 0.991 | locus YKR026C, strain gcn3, stronger effect = lower value 1.01 | locus YKR091W, strain srl3, stronger effect = lower value 0.999 | locus YLL001W, strain dnm1, stronger effect = lower value 1.01 | locus YLL026W, stronger effect = lower value 1.01 | locus YLL041C, strain sdh2, stronger effect = lower value 1.01 | locus YLR027C, strain aat2, stronger effect = lower value 1 | locus YLR039C, strain RIC1, stronger effect = lower value 0.903 | locus YLR058C, strain SHM2, stronger effect = lower value 0.96 | locus YLR102C, strain apc9, stronger effect = lower value 0.986 | locus YLR113W, strain HOG1, stronger effect = lower value 0.949 | locus YLR221C, strain rsa3, stronger effect = lower value 0.997 | locus YLR258W, strain gsy2, stronger effect = lower value 0.982 | locus YLR262C, strain YPT6 (second series), stronger effect = lower value 0.949 | locus YLR268W, strain sec22, stronger effect = lower value 0.927 | locus YLR320W, strain mms22, stronger effect = lower value 0.993 | locus YLR330W, strain CHS5, stronger effect = lower value 0.976 | locus YLR342W, strain FKS1, stronger effect = lower value 1 | locus YLR357W, strain rsc2, stronger effect = lower value 0.989 | locus YLR370C, strain arc18, stronger effect = lower value 1 | locus YLR371W, strain rom2, stronger effect = lower value 0.945 | locus YLR384C, strain iki3, stronger effect = lower value 1.01 | locus YLR418C, strain cdc73, stronger effect = lower value 0.855 | locus YML016C, strain PPZ1, stronger effect = lower value 0.985 | locus YML032C, strain rad52, stronger effect = lower value 0.951 | locus YML120C, strain ndi1, stronger effect = lower value 0.997 | locus YML124C, strain tub3, stronger effect = lower value 0.981 | locus YMR058W, strain fet3, stronger effect = lower value 1.01 | locus YMR078C, strain ctf18, stronger effect = lower value 0.976 | locus YMR125W, strain sto1, stronger effect = lower value 1.01 | locus YMR129W, stronger effect = lower value 1 | locus YMR205C, strain PFK2, stronger effect = lower value 0.991 | locus YMR223W, strain ubp8, stronger effect = lower value 0.95 | locus YMR231W, strain pep5, stronger effect = lower value 0.995 | locus YMR263W, strain SAP30, stronger effect = lower value 0.97 | locus YMR307W, strain GAS1, stronger effect = lower value 0.787 | locus YNL067W, strain RPL9B, stronger effect = lower value 0.968 | locus YNL071W, strain lat1, stronger effect = lower value 1 | locus YNL128W, strain TEP1, stronger effect = lower value 1.01 | locus YNL183C, strain NPR1, stronger effect = lower value 0.913 | locus YNL209W, strain ssb2, stronger effect = lower value 0.999 | locus YNL233W, strain BNI4, stronger effect = lower value 0.908 | locus YNL248C, strain rpa49, stronger effect = lower value 1.01 | locus YNL250W, strain rad50, stronger effect = lower value 0.997 | locus YNL271C, strain bni1, stronger effect = lower value 0.98 | locus YNL298W, strain CLA4, stronger effect = lower value 0.965 | locus YNL322C, strain KRE1 (second series), stronger effect = lower value 1.01 | locus YNR049C, strain mso1, stronger effect = lower value 1 | locus YNR052C, strain pop2, stronger effect = lower value 0.977 | locus YOL012C, strain htz1 0.766 | locus YOL147C, strain pex11, stronger effect = lower value 0.96 | locus YOR001W, strain rrp6, stronger effect = lower value 1.01 | locus YOR061W, strain CKA2, stronger effect = lower value 1 | locus YOR069W, strain VPS5, stronger effect = lower value 0.995 | locus YOR070C, strain gyp1, stronger effect = lower value 1.02 | locus YOR080W, strain dia2, stronger effect = lower value 1.01 | locus YOR083W, strain WHI5, stronger effect = lower value 0.99 | locus YOR106W, strain vam3, stronger effect = lower value 0.989 | locus YOR136W, strain idh2, stronger effect = lower value 0.976 | locus YOR144C, strain elg1, stronger effect = lower value 0.979 | locus YOR184W, strain ser1, stronger effect = lower value 0.887 | locus YOR231W, strain MKK1, stronger effect = lower value 0.949 | locus YOR265W, strain rbl2, stronger effect = lower value 1.01 | locus YOR270C, strain vph1, stronger effect = lower value 0.945 | locus YOR290C, strain snf2, stronger effect = lower value 0.986 | locus YOR316C, strain cot1, stronger effect = lower value 0.991 | locus YPL051W, strain arl3, stronger effect = lower value 0.997 | locus YPL078C, strain atp4, stronger effect = lower value 0.991 | locus YPL106C, strain sse1, stronger effect = lower value 0.948 | locus YPL240C, strain hsp82, stronger effect = lower value 0.994 | locus YPL241C, strain CIN2, stronger effect = lower value 1.01 | locus YPL256C, strain CLN2, stronger effect = lower value 0.904 | locus YPR119W, strain clb2, stronger effect = lower value 0.982 | locus YPR141C, strain kar3, stronger effect = lower value 0.979 | locus YPR167C, strain met16, stronger effect = lower value 0.955 | strain wtn01, stronger effect = lower value 0.942
